Measured values published in PubChem BioAssay (NCI).
This is part of a sample that, as a whole, favours compounds with a hit. Of some 83,000 tested, about 20% had one in any assay.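 How to read the values: 0–100, growth inhibition (40 = 60% inhibited); 0, no net growth; -100 to 0, cell death (-40 = 40% of starting cells died; -100 = all dead).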 A number with no mark means an inactive call. Activity calls are given as the source filed them. How the source made its calls: active means growth percent below 10; inactive means the rest.

Key:
Test in all cases: NCI-60 one-dose screen, 48 h (100 = growth as untreated, 0 = no growth, -100 = all killed)
Settings in all cases: 10 µM unless noted
HCT-15 colon = test system: HCT-15 colon
HT29 colon = test system: HT29 colon
SNB-75 CNS = test system: SNB-75 CNS
SNB-19 CNS = test system: SNB-19 CNS
U251 CNS = test system: U251 CNS
PC-3 prostate = test system: PC-3 prostate
SK-MEL-5 melanoma = test system: SK-MEL-5 melanoma
UACC-62 melanoma = test system: UACC-62 melanoma
LOX IMVI melanoma = test system: LOX IMVI melanoma
SK-MEL-28 melanoma = test system: SK-MEL-28 melanoma

Row | Compound | growth (HCT-15 colon) | growth (HT29 colon) | growth (SNB-75 CNS) | growth (SNB-19 CNS) | growth (U251 CNS) | growth (PC-3 prostate) | growth (SK-MEL-5 melanoma) | growth (UACC-62 melanoma) | growth (LOX IMVI melanoma) | growth (SK-MEL-28 melanoma)
1 | C#CC#CC#CC#CC#CC#CC#CC#CC[C@H]1OC[C@H](COC(=O)O[C@@H](C(=O)O[C@H]2C[C@@]3(O)[C@@H](OC(=O)c4ccccc4)[C@@H]4[C@]5(OC(C)=O)CO[C@@H]5C[C@H](O)[C@@]4(C)C(=O)[C@H](OC(C)=O)C(=C2C)C3(C)C)[C@@H](NC(=O)c2ccccc2)c2ccccc2)O1 | 99.5% | 8.74% (active) | 37.6% | 50.3% | 37.8% | 32.7% | 60.5% | 46.2% | 39.7% | 52.1%
2 | c1ccc2cc(Cn3c[n+](Cc4ccc5ccccc5c4)c4ccccc43)ccc2c1 | 53.6% | -80.6% (active) | -7.06% (active) | -20.1% (active) | -90.3% (active) | -19.4% (active) | -98.1% (active) | -70.1% (active) | -93.9% (active) | -28.9% (active)
3 | CC(C)(CO)N(CCO)CCO | 99.7% | 98.6% | 102% | 103% | 91.4% | 91.4% | 97.1% | 101% | 100% | 103%
4 | COc1ccc2[nH]cc(-c3nc(-c4cn(C)c5ccncc45)cs3)c2c1 | -47.7% (active) | -33.6% (active) | 110% | 14.6% | -71.5% (active) | 48.5% | 50.2% | 101% | -88.3% (active) | 91.4%
5 | COc1cccc(NC(=O)c2cccc(C3CCc4c(cc(OC)c(OC)c4OC)O3)c2)c1 (stereo not given) | 63.2% | 71.9% | 85.6% | 74.1% | 75.5% | 28.9% | 36.4% | 40.6% | 59.9% | 81.5%
6 | COc1cc2cc(NCc3ccc(OC(F)F)cc3)nc(C)c2cc1OC | 59.9% | 25.7% | 88.1% | 66.2% | 62.3% | 64.5% | 68.3% | 47% | 27.7% | 72.7%
7 | CCOC(=O)c1c(-c2ccccc2)n2c(=O)cc(C)c3c(O)c(O)cc1c32 | 28.8% | 70.9% | 63.6% | 65.6% | 48.8% | 41.7% | 41.9% | 69.4% | 43% | 76%
8 | Cc1ccc(-c2nc(C(Cl)Cl)nc3cc(C)nn23)cc1 | -2.36% (active) | 3.2% (active) | -11.5% (active) | 25.1% | 4.27% (active) | 44.9% | 44.8% | 59.5% | 52% | 38.4%
9 | CCCCCCC(CCCC)COC(=O)c1ccc(Cl)cc1 (stereo not given) | 107% | 121% | 95% | 109% | 113% | 96.5% | 96.5% | 98.7% | 103% | 112%
10 | Nc1c(C(=O)Nc2ccncc2)sc2nc3c(cc12)CCCCC3 | 64% | 52.9% | 93.5% | 95.9% | 83.7% | 83.8% | -0.0144% (active) | 80.7% | 84% | 82.5%
11 | CCCCn1sc(=O)n(Cc2ccc(CNC(=O)OCc3ccc4c(Cl)cc(Cl)c(O)c4n3)cc2)c1=O | 19% | 101% | 81.1% | 52.5% | 41.1% | 58.5% | 59.5% | 47.9% | 46% | 69.2%
12 | CCOC(=O)c1c(NC(=O)c2ccc(OC)cc2)sc2c(CN(C)C)c(O)ccc12 | 52.5% | 13.9% | 67.7% | 89% | 79.5% | 78.9% | 81.3% | 95.7% | 61.3% | -30.4% (active)
13 | C=CC(=O)N1CCN(c2ccc3cccc(NC(=O)c4cnc(C)cn4)c3n2)CC1 | 21.3% | 51.3% | 15.4% | 62.4% | 32.1% | 43.5% | 61.4% | 26.9% | 33.4% | 68%
14 | COC1=CC(c2ccc[nH]2)=N/C1=C\c1[nH]c(C)c(CC(=O)OCc2ccccc2)c1C | -11% (active) | 4.42% (active) | -7.14% (active) | 23.5% | -21% (active) | 2.94% (active) | -91.5% (active) | -31.7% (active) | -75.4% (active) | -18.2% (active)
15 | CS(=O)(=O)Cc1cnc(C2OCCO2)s1 | 109% | 91.1% | 91.2% | 112% | 96.5% | 92.2% | 97.8% | 106% | 100% | 105%
16 | COC(=O)C1=C(C)NC(C)=C(C(=O)OCC(C)C)C1c1ccccc1[N+](=O)[O-] (stereo not given) | 41% | 87.3% | 68.6% | 82.4% | 68.8% | 35.8% | 38% | 48.7% | 42.4% | 87.1%
17 | Cn1cc(C(=O)c2nc(-c3c[nH]c4ccc(Br)cc34)no2)c2cc(Br)ccc21 | 56.1% | 44% | 73.7% | 86.2% | 52% | 39.3% | 83.4% | 86.1% | 78.3% | 92%
18 | Nc1c(C(=O)Nc2cccc3ncccc23)sc2nc3c(cc12)C(=O)CCC3 | 52.9% | 35.9% | 43.7% | 38% | 57.5% | 35.1% | 30.3% | 17.8% | 55% | 49%
19 | O=P(O)(O)OCC1OC(n2cnc3c(NCc4ccccc4)ncnc32)C(O)C1O (stereo not given) | 9.47% (active) | 23.3% | 49.9% | 40.8% | 47.3% | 19.2% | 84.1% | 38.4% | -8.76% (active) | 127%
20 | Fc1ccc(CNc2c3ccccc3nc3ccccc23)cc1 | 17.6% | 16.1% | 42.1% | 32.4% | 25.9% | 26.9% | 42.5% | 50.2% | 9.43% (active) | 68.2%
21 | CC1(C)CC2=C3C=C[C@@H]4[C@@]5(C)CC[C@H](O)C(C)(C)[C@@H]5CC[C@@]4(C)[C@]3(C)CC[C@@]2(C(=O)O)CC1=O | 28% | 35.7% | 16.8% | 68.9% | 32.3% | 45% | 25.3% | 53.6% | 46.9% | 30.9%
22 | Cn1c(/C=C/[N+](=O)[O-])cc2ccccc21 | -56.7% (active) | -53.2% (active) | 44.3% | 57.7% | -72.1% (active) | 7.59% (active) | 47.2% | 42.2% | -79.7% (active) | 73.3%
23 | COc1ccc(C2C(C#N)=C(N)Oc3c2sc2c(Br)cccc32)cc1 (stereo not given) | 19.1% | 5% (active) | 11.3% | 44.8% | 20.4% | 25.5% | 29.3% | 10.6% | 29.2% | 59.5%
24 | CCOC(=O)c1c(C)nc2c(c1N)CC(=O)N2Cc1cc(OC)c(OC)c(OC)c1 | 28.5% | 8.37% (active) | 53.9% | 66.1% | 38.3% | 52.4% | 23% | 51% | 48.5% | 73.6%
25 | O=C(Cn1nnc([N+](=O)[O-])n1)c1ccccc1 | 80.5% | 66.4% | 67.9% | 116% | 106% | 79.8% | 84.1% | 68.8% | 59.6% | 110%
26 | CC1COCC(C)N1C1=C(Cl)C(=O)c2ccccc2C1=O (stereo not given) | 36.6% | 89.7% | 120% | 96.4% | 45.6% | 47.2% | 66.5% | 76.6% | 7.84% (active) | 87%
27 | CCOC(=O)c1c(C)c2c(n1C)CSc1cc(S(=O)(=O)c3ccccc3)c(=O)[nH]c1-2 | 24.7% [100 µM] | 0.904% [100 µM] (active) | 32.1% [100 µM] | 43.3% [100 µM] | 35.7% [100 µM] | 15.9% [100 µM] | -6.57% [100 µM] (active) | 1.08% [100 µM] (active) | 31.9% [100 µM] | 41% [100 µM]
